According to ChEMBL document CHEMBL4513146, “CO-ADD screening of Karazin Kharkiv National University (Ukraine) compounds”:
Results with a measured potency or affinity are listed apart.

How the values were obtained:
Staphylococcus aureus = settings: Concentration 32 ug.mL-1;; ASSAY_TEST Inhibition of Bacterial Growth; detection method Absorption (OD600); MEDIA CAMHB; plate type 384well; NBS; CORNING #3640; time 18 hr
Escherichia coli = settings: Concentration 32 ug.mL-1;; ASSAY_TEST Inhibition of Bacterial Growth; detection method Absorption (OD600); MEDIA CAMHB; plate type 384well; NBS; CORNING #3640; time 18 hr

COc1cccc(-n2ccn3c(SCc4ccccc4Cl)nnc3c2=O)c1
Inhibition (Staphylococcus aureus): 8.33% | Inhibition (Escherichia coli): -9.75%

O=C(CSc1nnc2c(=O)n(-c3ccccc3)ccn12)Nc1ccc2c(c1)OCCO2
Inhibition (Staphylococcus aureus): 8.84% | Inhibition (Escherichia coli): -1.03%

COc1cccc(CSc2nnc3c(=O)n(-c4ccc(Br)cc4)ccn23)c1
Inhibition (Staphylococcus aureus): 20.73% | Inhibition (Escherichia coli): -1.68%

COc1ccc(CNC(=O)CSc2nnc3c4cc(-c5ccccc5)nn4ccn23)cc1
Inhibition (Staphylococcus aureus): 9.71% | Inhibition (Escherichia coli): 1.16%

CC(C)c1ccc(Oc2nc3ccccc3n3c(=O)n(CC(=O)Nc4ccc5c(c4)OCO5)nc23)cc1
Inhibition (Staphylococcus aureus): 7.37% | Inhibition (Escherichia coli): 4.92%

CCOC(=O)c1ccc(NC(=O)Cn2nc3c4cc(-c5ccc(C)c(C)c5)nn4ccn3c2=O)cc1
Inhibition (Staphylococcus aureus): 3.76% | Inhibition (Escherichia coli): -8.53%

COc1cccc(CNC(=O)CCc2nnc3ccc(-c4ccc(C)cc4)nn23)c1
Inhibition (Staphylococcus aureus): 16.4% | Inhibition (Escherichia coli): -0.37%

O=C(Cn1nc2c(SCc3ccc(Cl)cc3)nccn2c1=O)N1CCN(c2ccccc2)CC1
Inhibition (Staphylococcus aureus): -0.6% | Inhibition (Escherichia coli): -2.68%

O=C(CSc1nnc2c3cc(-c4ccc(F)cc4)nn3ccn12)Nc1ccccc1C(F)(F)F
Inhibition (Staphylococcus aureus): -6.75% | Inhibition (Escherichia coli): -13.58%

Cc1cc2nn(CC(=O)N3CCOCC3)c(=O)n2c(Nc2ccc(C)c(F)c2)n1
Inhibition (Staphylococcus aureus): 15.64% | Inhibition (Escherichia coli): -0.78%

CCCCN(C)c1ccc2nnc(CCc3nc(-c4ccc(OCc5ccccc5)cc4)no3)n2n1
Inhibition (Staphylococcus aureus): -12.25% | Inhibition (Escherichia coli): -8.06%

COc1ccc2[nH]cc(C(=O)CSc3nnc4c(=O)n(-c5ccc(C)c(C)c5)ccn34)c2c1
Inhibition (Staphylococcus aureus): 17.24% | Inhibition (Escherichia coli): -2.44%

CCOc1ccc(N(Cc2ccccc2)S(=O)(=O)c2ccc3nncn3c2)cc1
Inhibition (Staphylococcus aureus): -0.89% | Inhibition (Escherichia coli): -1.41%

CC(C)NC(=O)CSc1nnc2c(=O)n(-c3ccccc3)ccn12
Inhibition (Staphylococcus aureus): -3.39% | Inhibition (Escherichia coli): 1.35%

COc1ccc(NC(=O)Cn2nc3ccc(SCc4ccc(Cl)cc4)nn3c2=O)cc1OC
Inhibition (Staphylococcus aureus): 0.34% | Inhibition (Escherichia coli): -7.61%

Cc1ccc(NC(=O)CSc2nnc3c(=O)n(-c4ccccc4)ccn23)c(C)c1
Inhibition (Staphylococcus aureus): 7.2% | Inhibition (Escherichia coli): -16.98%

O=c1c2sccc2n2c(=O)n(Cc3cccc(F)c3)nc2n1Cc1cccs1
Inhibition (Staphylococcus aureus): -6.6% | Inhibition (Escherichia coli): -12.16%

CCCCOc1ccc(-c2cc3c4nnc(SCC(=O)Nc5cccc(C(C)=O)c5)n4ccn3n2)cc1
Inhibition (Staphylococcus aureus): 1.68% | Inhibition (Escherichia coli): 1.11%

COc1ccc(-c2cc3c4nnc(CCC(=O)NCc5ccc(OC)cc5OC)n4ccn3n2)cc1
Inhibition (Staphylococcus aureus): 16.19% | Inhibition (Escherichia coli): 5.82%

Cc1c(Cl)cccc1-n1ccn2c(=O)n(Cc3cccc(Cl)c3)nc2c1=O
Inhibition (Staphylococcus aureus): 7.64% | Inhibition (Escherichia coli): -4.76%

COc1cccc(CN(c2ccccc2)S(=O)(=O)c2ccc3nncn3c2)c1
Inhibition (Staphylococcus aureus): 6.2% | Inhibition (Escherichia coli): -8.56%

CCOc1ccc(N(Cc2cccc(F)c2)S(=O)(=O)c2ccc3nncn3c2)cc1
Inhibition (Staphylococcus aureus): 8.4% | Inhibition (Escherichia coli): -7.52%

CCc1ccc(NC(=O)Cn2nc3c4cc(-c5ccc(C)c(C)c5)nn4ccn3c2=O)cc1
Inhibition (Staphylococcus aureus): 1.77% | Inhibition (Escherichia coli): -6.18%

O=C(Cn1nc2c(Oc3ccccc3)nccn2c1=O)Nc1ccc(F)cc1Cl
Inhibition (Staphylococcus aureus): 2.27% | Inhibition (Escherichia coli): -4.59%

CC(C)(C)Sc1ccc2nn(CC(=O)Nc3ccccc3Cl)c(=O)n2n1
Inhibition (Staphylococcus aureus): 7.11% | Inhibition (Escherichia coli): -2.79%

Cc1cccc(NC(=O)Cn2nc3ccc(-c4ccc(Cl)cc4)nn3c2=O)c1C
Inhibition (Staphylococcus aureus): 5.25% | Inhibition (Escherichia coli): -5.96%

COc1cccc(-n2ccn3c(SCC(=O)N4CCN(c5ccccc5F)CC4)nnc3c2=O)c1
Inhibition (Staphylococcus aureus): 12.37% | Inhibition (Escherichia coli): -5.42%

Cc1cccc(Sc2nc3ccccc3n3c(=O)n(CC(=O)Nc4c(C)cc(C)cc4C)nc23)c1
Inhibition (Staphylococcus aureus): 8.94% | Inhibition (Escherichia coli): -2.19%

COc1ccc(Cl)cc1NC(=O)CSc1nnc2c(=O)n(-c3ccccc3)ccn12
Inhibition (Staphylococcus aureus): 7.26% | Inhibition (Escherichia coli): -0.85%

C=Cc1ccc(CN(c2ccc(F)c(F)c2)S(=O)(=O)c2cccn3cnnc23)cc1
Inhibition (Staphylococcus aureus): -2.72% | Inhibition (Escherichia coli): -13.7%

CC(C)c1ccc(Cn2c(=O)c3sccc3n3c(SCc4cccc(C(F)(F)F)c4)nnc23)cc1
Inhibition (Staphylococcus aureus): 11.56% | Inhibition (Escherichia coli): 1.07%

O=C(Cn1nc2n(Cc3ccccc3)c(=O)c3ccccc3n2c1=O)Nc1ccc2c(c1)OCO2
Inhibition (Staphylococcus aureus): -3.15% | Inhibition (Escherichia coli): 1.74%

Cc1c(Cl)cccc1-n1ccn2c(=O)n(Cc3cccc(F)c3)nc2c1=O
Inhibition (Staphylococcus aureus): 9.54% | Inhibition (Escherichia coli): -6.71%

O=C(Cn1nc2ccc(SCc3ccc(Cl)cc3)nn2c1=O)Nc1cccc(F)c1
Inhibition (Staphylococcus aureus): -14.75% | Inhibition (Escherichia coli): -12.61%

Cc1ccc(-c2ccc3nn(CC(=O)NCc4ccc(Cl)cc4)c(=O)n3n2)cc1C
Inhibition (Staphylococcus aureus): -0.74% | Inhibition (Escherichia coli): -5.52%

Cc1cc(C)c(NC(=O)Cn2nc3c(SC4CCCCC4)nccn3c2=O)c(C)c1
Inhibition (Staphylococcus aureus): 12.7% | Inhibition (Escherichia coli): -1.77%

COC(=O)c1ccc(CN(c2ccc(Cl)cc2)S(=O)(=O)c2ccc3nncn3c2)o1
Inhibition (Staphylococcus aureus): 10.93% | Inhibition (Escherichia coli): -7.28%

O=S(=O)(c1ccc2nncn2c1)N(Cc1cccc(F)c1)c1cc(F)cc(F)c1
Inhibition (Staphylococcus aureus): 0.07% | Inhibition (Escherichia coli): -4.91%

Cc1[nH]c2ccccc2c1C(=O)CSc1nnc2c(=O)n(-c3ccccc3)ccn12
Inhibition (Staphylococcus aureus): 16.56% | Inhibition (Escherichia coli): -0.61%

CC(C)NC(=O)Cn1nc2nc(Nc3ccc(F)cc3)ccn2c1=O
Inhibition (Staphylococcus aureus): 8.74% | Inhibition (Escherichia coli): -2.64%

Cc1cccc(C)c1NC(=O)Cn1c(=O)c2nnc(C(C)C)n2c2ccccc21
Inhibition (Staphylococcus aureus): 9.36% | Inhibition (Escherichia coli): 1.82%

CCc1nnc2c(SCC(=O)Nc3ccc(OC)c(Cl)c3)nc3ccccc3n12
Inhibition (Staphylococcus aureus): 9.23% | Inhibition (Escherichia coli): 5.47%

COc1ccc(OC)c(NC(=O)Cn2nc3ccc(-c4ccc(C)cc4)nn3c2=O)c1
Inhibition (Staphylococcus aureus): -7.96% | Inhibition (Escherichia coli): -11.89%

CCc1nnc2c(S(=O)(=O)N(Cc3cccc(F)c3)c3ccc(C)c(C)c3)cccn12
Inhibition (Staphylococcus aureus): 17.57% | Inhibition (Escherichia coli): 2.28%

O=C(Cn1nc2ccc(SC3CCCCC3)nn2c1=O)Nc1ccc2c(c1)OCO2
Inhibition (Staphylococcus aureus): -7.41% | Inhibition (Escherichia coli): -17.56%

Cc1nnc2ccc(S(=O)(=O)N(Cc3ccc(F)cc3)c3ccc4c(c3)OCO4)cn12
Inhibition (Staphylococcus aureus): 6.11% | Inhibition (Escherichia coli): -4.59%

Cc1ccc(N(Cc2cccc(C)c2)S(=O)(=O)c2cccn3c(C)nnc23)cc1
Inhibition (Staphylococcus aureus): -2.01% | Inhibition (Escherichia coli): -15.69%

Cc1cc(C)cc(Nc2nc(C)cc3nn(CC(=O)Nc4ccc(F)cc4F)c(=O)n23)c1
Inhibition (Staphylococcus aureus): 11.96% | Inhibition (Escherichia coli): -0.48%
